Our source for the Potency and activity, negative = inhibition values is PubChem BioAssay AID2546 (National Center for Advancing Translational Sciences (NCATS), 2010).

Among all 310,000 compounds or so, about 11,000 (3.5%) were called active. Entries that show only a call come without a potency. Another 8% or so got no clear call; they are omitted. The call rests on the fitted dose curve; in most records, active means well fitted inhibition curve with a large enough effect; inconclusive means small, poorly fitted or top-dose-only effect, or effect the other way; inactive means flat fitted curve, though single readings scatter. Many of the other results were omitted from the sample, so actives are more common in it than they were.
Potency means the concentration at half of the fitted maximal effect.

A short description of the experiment: VP16 counterscreen qHTS for inhibitors of ROR gamma transcriptional activity.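 Further: Gal4-VP16 expression switched on by copper sulfate through the metallothionein promoter; nearly all actives have a fitted effect of over 50% in size.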 Conditions: Drosophila S2 Gal4-VP16 UAS-luciferase, luminescence, 20 h; series mostly up to 53.6 µM. (In general: The purpose of a counterscreen is to sort out artefacts and off-target activity.)
With `Cc1nc2nc(SCC(=O)Nc3cccc(F)c3)[nH]c2cc1Br`, the Potency entry is “inactive”.
As for `Cc1cc(Cl)ccc1C(=O)C1CCCN(C(=O)c2nonc2C)C1` (stereo unspecified), the Potency result is “inactive”.
For the molecule `O=C(NCCc1c[nH]c2ccccc12)c1cccc(Br)c1`, the Potency entry is “inactive”.
As to `CCCCn1c(N)c(N(CCOC)C(=O)c2oc3ccc(OC)cc3c2C)c(=O)[nH]c1=O`, the Potency entry was “inactive”.
As for `O=C(NCCNc1ccc([N+](=O)[O-])cc1Cl)c1ccccc1F`, the Potency entry is “inactive”.
`CCOCCCNc1c(CC)c(C)c(C#N)c2nc3ccccc3n12`: the Potency result was “inactive”.
In the case of `COc1cc(C(C(=O)NC2CCCC2)N(Cc2ccccc2)C(=O)c2snc(C(N)=O)c2N)ccc1O` (stereo unspecified), the Potency entry is “inactive”.
On the same count and under the same terms, as for `COc1ccc(OC)c(Nc2nc(-c3ccc(O)c(O)c3)cs2)c1`, the figure is 8.91 µM (active); as for `CCOC(=O)c1ccc2[nH]c3c(c2c1)CCCC3NC=O` (stereo unspecified), “inactive”.
For the molecule `CCN(CC(=O)Nc1cccc(S(N)(=O)=O)c1)Cc1nc2ccccc2c(=O)[nH]1`, the Potency is 7.94 µM (active).
With `COc1ccccc1NC(=O)/C=C/C(=O)O`, the Potency entry is “inactive”.
Regarding `CCOC(=O)c1csc(CCNC(=O)c2oc3c(Cl)cc(C)cc3c2C)n1`, the Potency entry was “inactive”.
`O=C(Nc1nnc(C2COc3ccccc3O2)o1)c1ccc(F)cc1` (stereo unspecified): the Potency was 0.562 µM (active).
With `Cc1ccc(SCc2c(C(=O)N/N=C/C3CC=CCC3)nnn2-c2nonc2N)cc1` (stereo unspecified), the Potency result was “inactive”.
Turning to `CCn1cc(CN2CCN(CC(C)(C)C)C(CCO)C2)c2ccccc21` (stereo unspecified), the Potency result is “inactive”.
For the molecule `O=C(O)CN1c2cccc3cccc(c23)S1(=O)=O`, the Potency entry is “inactive”.
In the case of `COc1ccc(-n2c(-c3ccc(OC)c(OC)c3)n[nH]c2=S)cc1`, the Potency entry is “inactive”.
Still for that read-out and setting: as for `CCc1ccccc1N(CC(=O)NCC1CCCO1)C(=O)CCC(=O)Nc1nccs1` (stereo unspecified), the entry is “inactive”; as for `O=C1N=C(N2CCc3ccccc3C2)S/C1=C\c1ccc(O)cc1`, 1.58 µM (active); as for `COCCN(CCOC)C(=S)Nc1ccccc1Cl`, “inactive”.
Take `COc1ccc(CCNC(=O)CSCc2ccc(Br)cc2)cc1OC`: the Potency result was “inactive”.
On to `Cc1cnc(NC(=O)c2ccccn2)s1`, for which the Potency was 4.47 µM (active).
For the molecule `COc1cc(C(=O)NCC2(c3ccccc3)CCCC2)ccc1OC(C)C`, the Potency entry is “inactive”.
With `CSc1nc2ccccc2c(=O)n1Cc1ccc(F)cc1`, the activity, negative = inhibition is 7.17% [at 10 µM] (inactive).
With `COc1cccc(NC(C)=[N+](C)CCNS(=O)(=O)c2ccc(Cl)cc2)c1`, the Potency entry is “inactive”.
Still for that read-out and setting: as for `COc1ccccc1Cn1c(CO)nc2ccccc21`, the entry is “inactive”; as for `CCSc1ncc(Cl)c(C(=O)Nc2cc(C)ccc2C)n1`, “inactive”; as for `CC(CC(=O)N1CCN(c2ccccc2)CC1)c1ccccc1` (stereo unspecified), “inactive”.
As to `O=C(COc1nsnc1N1CCOCC1)Nc1ccccc1Cl`, the Potency entry was “inactive”.
On to `CCCCC1S/C(=N/N=C/c2cccs2)NC1=O` (stereo unspecified), for which the Potency was 0.316 µM (active).
On the same count and under the same terms, as for `Cc1nn(Cc2ccccc2)c(Cl)c1C(=O)OC1CCOC1=O` (stereo unspecified), the entry is “inactive”.
The same measure, in the same setting: as for `CCCc1nc2sc3c(c2c(=O)n1NC(=O)CCCl)CCCC3`, the entry is “inactive”; as for `CC(=O)N/C(=N/c1nc(C)cc(C)n1)Nc1ccc(F)cc1F`, “inactive”.
For the molecule `Cc1ccc(CSc2nsc(C)c2C#N)cc1`, the Potency result was “inactive”.
Turning to `COc1ccc(N2CCC(N3CCN(C)C(CCO)C3)CC2)cc1` (stereo unspecified), the Potency entry is “inactive”.
As for `CCN(C(=O)C1CCCN(c2nc(-c3ccc(OC)cc3)no2)C1)c1ccc(OC)cc1` (stereo unspecified), the Potency result is “inactive”.
Same read-out and setting: as for `CCOc1cc(/C=C/c2nc3ccccc3c(=O)[nH]2)cc(Br)c1OC`, the entry is “inactive”; as for `CCOc1cc2[nH]c(=S)n(Cc3ccc(C(=O)N4CCN(C)CC4)cc3)c(=O)c2cc1OCC`, “inactive”.
As to `Cc1ccc(/C=N/NC(=S)NC2CCCCC2)o1`, the Potency is 2 µM (active).
As for `O=C(NNC(=S)NC1CCCCC1)c1ccccc1Cl`, the activity, negative = inhibition is -4.51% [at 10 µM] (inactive).
With `CCN(CC)CCCNC(=O)COc1ccc2oc3c(c2c1)CCCC3`, the Potency entry is “inactive”.
`COc1ccc(NC(=O)c2cc(-c3cc(OC)c(OC)c(OC)c3)nc3ccccc23)c(OC)c1`: the Potency result is “inactive”.
For the molecule `O=C(CN1CCCC1)Nc1sc2c(c1C(=O)Nc1ccccc1)CCCC2`, the Potency was 10 µM (active).
Still for that read-out and setting: as for `Cc1nnnn1/C(=C\c1ccccc1)C(=O)OCC(=O)N1CC2(C)CC1CC(C)(C)C2` (stereo unspecified), the figure is 10 µM (active).
Turning to `CCCCc1nc2cc(C(=O)NCCc3cnn(C)c3)ccc2o1`, the Potency result was “inactive”.
Take `CC(=O)Nc1ccc(C(=O)N(C2=NC(C)CS2)c2ccc(Cl)cc2)cc1` (stereo unspecified): the Potency entry was “inactive”.
For `O=C(Cc1cccc2ccccc12)NNC(=O)Nc1ccc(Cl)cc1`, the Potency result is “inactive”.
For the molecule `Cc1ccccc1CCNC(=O)C1CCC(=O)N(Cc2ccc(Cl)cc2)C1` (stereo unspecified), the Potency entry was “inactive”.
For `N#CNC1=NCN(CCc2ccccc2)CN1`, the Potency result was “inactive”.
In the case of `CC(C)c1c(C(=O)N/N=C/c2ccc(-c3ccccc3)cc2)nnn1-c1nonc1N`, the Potency entry was “inactive”.
On to `O=C(Oc1ccc(Br)cc1)c1cccnc1`, for which the Potency entry was “inactive”.
As for `NC(=O)Cc1ccc2c(c1)[nH]c1ccccc12`, the Potency entry was “inactive”.
Consider `CN(Cc1ccccc1)C(=O)c1ccc(COc2ccccc2)cc1`, for which the Potency entry is “inactive”.
As for `O=C(Cc1ccccc1)Nc1ccc(C(=O)Nc2ccccc2C(=O)O)cc1`, the Potency entry was “inactive”.
`C=CS(=O)c1sc(Cl)c(N2CCOCC2)c1[N+](=O)[O-]` (stereo unspecified): the Potency was 3.98 µM (active).
The same measure, in the same setting: as for `c1ccc(-c2cn3c(n2)CCc2ccc4cccnc4c2-3)cc1`, the figure is 7.94 µM (active); as for `CCOc1ccc(S(=O)(=O)N2CCC(C(=O)NCc3ccccn3)CC2)cc1Cl`, “inactive”; as for `CC(C)C[C@H](NC(=O)C1CC(=O)N(c2ccc3c(c2)OCCO3)C1)C(=O)NC1CCCC1` (stereo partly specified), “inactive”.
Take `CN(C)S(=O)(=O)c1cccc(NC(=S)NCc2ccc3c(c2)OCO3)c1`: the Potency result was “inactive”.
Consider `C=C(C(C)=O)C(O)c1cccs1` (stereo unspecified), for which the Potency entry was “inactive”.
Turning to `CC(=O)c1c(C)[nH]c(C(=O)COC(=O)c2cccc(S(=O)(=O)N(C)c3ccccc3)c2)c1C`, the Potency was 5.62 µM (active).
As to `O=[N+]([O-])c1ccccc1/C=N/n1c(COc2ccccc2)n[nH]c1=S`, the Potency entry was “inactive”.
As for `CSCCC(NS(=O)(=O)c1ccccc1F)C(=O)N1CC=C(c2ccccc2)CC1` (stereo unspecified), the Potency entry is “inactive”.
Same read-out and setting: as for `COc1cc(SC)ccc1C(=O)N(Cc1ccccc1)c1ccccc1`, the entry is “inactive”.
`Cc1ccn(CC(=O)N2N=C(C(F)F)CC2(O)C(F)F)n1` (stereo unspecified): the Potency entry is “inactive”.
As to `O=C(/C(=C/c1cccc(Cl)c1)c1nc2ccccc2[nH]1)c1ccccc1`, the Potency is 12.6 µM (active).
Consider `O=S(=O)(NC1CCCCC1N1CCN(c2ccccc2F)CC1)c1ccccc1` (stereo unspecified), for which the Potency entry is “inactive”.
With `CCN(CC)CCOc1ccc2c(c1)C(=NNC(=O)c1ccccn1)c1cc(OCCN(CC)CC)ccc1-2`, the Potency was 10 µM (active).
Regarding `CC(=O)[C@@]12O[C@@H]1C[C@H]1[C@@H]3CC[C@H]4C[C@@H](O)CC[C@]4(C)[C@H]3CC[C@@]12C`, the Potency result was “inactive”.
In the case of `Cc1ccc(OCCCC(=O)Nc2ccc(S(=O)(=O)Nc3cc(C)nc(C)n3)cc2)cc1`, the Potency result is “inactive”.
Same read-out and setting: as for `CC(C)c1ccc(S(=O)(=O)N2CCN(C(=O)c3ccc(N4CCCC4)c([N+](=O)[O-])c3)CC2)cc1`, the entry is “inactive”; as for `O=C(c1cc2ccccc2o1)N1CCN(c2cccc(C(F)(F)F)c2)CC1`, “inactive”.
On the same count and under the same terms, as for `CC1CCN(C(=S)NC(=O)c2ccccc2Br)CC1`, the figure is 3.55 µM (active); as for `COc1ccc(CNC(=O)c2c[nH]c3c(OC)cc(OC)cc3c2=O)cc1`, “inactive”; as for `O=C(CSc1ncn[nH]1)Nc1nsc(-c2ccccc2)n1`, “inactive”.
As for `O=C(NCCCn1ccnc1)Nc1ccc(Cl)cc1Cl`, the Potency entry is “inactive”.
`COc1cc(S(=O)(=O)Nc2ncn[nH]2)ccc1Cl`: the Potency result was “inactive”.
On to `Cc1c(NC(=S)NCc2ccc(F)cc2)cccc1[N+](=O)[O-]`, for which the Potency was 15.8 µM (active).
For the molecule `Cc1ccc(-n2c(-c3ccc(Cl)cc3)n[nH]c2=S)cc1`, the Potency is 2.51 µM (active).
Same read-out and setting: as for `CN(Cc1ccccc1)C(=O)CCc1ccccc1`, the entry is “inactive”; as for `O=C(CN(CC1CCCO1)C(=O)CNS(=O)(=O)c1ccc(Cl)cc1)NCc1ccccc1` (stereo unspecified), “inactive”; as for `CC1CCN(C(=O)/C(=C\c2ccccc2)NC(=O)c2ccccc2)CC1`, “inactive”.
For `O=[N+]([O-])c1ccc(O)c(/C=N/Nc2ccccc2[N+](=O)[O-])c1`, the Potency entry is “inactive”.
In the case of `COc1ccc(C(=O)CSc2nc(C)cc(C)n2)cc1[N+](=O)[O-]`, the Potency result is “inactive”.
On to `O=C(COC(=O)/C(=C/c1cccs1)c1cccs1)NCc1ccccc1Cl`, for which the Potency is 0.631 µM (active).
Regarding `CCOC(=O)c1c(NC(=O)C(C)Sc2c[nH]c3ccccc23)sc2c1CCC2` (stereo unspecified), the Potency entry was “inactive”.
For `O=C(O)/C=C/c1ccc2c(c1)OCCO2`, the Potency entry is “inactive”.
On the same count and under the same terms, as for `CCOc1ccc2nc(NC(=O)CSc3nc4c(c(=O)n(C)c(=O)n4C)n3CC)sc2c1`, the entry is “inactive”; as for `Brc1ccc(-c2noc(-c3ccccc3)n2)o1`, “inactive”.
Same read-out and setting: as for `COc1ccc(C=C(C#N)C#N)c(CSc2ccccn2)c1`, the figure is 15.8 µM (active); as for `CC(=O)Nc1cccc(Nc2nc(-c3cccs3)nc3ccccc23)c1`, “inactive”.
Turning to `O=C(Nc1cccc(Cl)c1)Nc1nnc(-c2ccccc2)o1`, the Potency entry was “inactive”.
As for `CCOc1ccc2nc(Nc3nc4ccc(NC(C)=O)cc4s3)sc2c1`, the Potency was 7.08 µM (active).
On the same count and under the same terms, as for `COc1cc(/C=N/NC(=O)c2ccoc2C)ccc1OCCN1CCCCC1`, the entry is “inactive”.
With `Fc1cccc2ncnc(OCc3ccccc3)c12`, the Potency entry was “inactive”.
Take `O=C(CSc1ccc(-c2ccco2)nn1)Nc1cccc(F)c1`: the Potency result was “inactive”.
For `C=C(C)COc1ccc(-c2ncncc2-c2ccc(OC)cc2)c(O)c1`, the Potency entry was “inactive”.
`Cc1cc2ccccc2n1CCC(=O)O`: the Potency entry was “inactive”.
On to `COC(=O)N/N=C/c1cn(CCCOc2ccc(C)cc2)c2ccccc12`, for which the Potency is 1 µM (active).
With `Cc1c(C(=O)N/N=C/c2ccccc2)[nH]c2c([N+](=O)[O-])cccc12`, the Potency entry is “inactive”.
For `CN(C)S(=O)(=O)c1ccc(NC(=O)COC(=O)c2n[nH]c3ccccc23)cc1`, the Potency is 8.91 µM (active).
For `CCOc1ccc(NC(=O)c2nc(SCC)ncc2Cl)cc1`, the Potency result was “inactive”.
For the molecule `Cc1ccc(C(=O)NCCNC(=O)c2cnccn2)cc1`, the Potency entry is “inactive”.
`Cn1nccc1CNC(=O)c1ccnn1C`: the Potency entry was “inactive”.
For the molecule `N#C/C(C(=S)Nc1ccccc1)=C1/NN=C(N2CCOCC2)N1c1ccccc1`, the Potency is 4.47 µM (active).
As to `COc1ccc(CNC(=O)c2ccc(Br)s2)cc1OC`, the Potency entry was “inactive”.
On to `CCOC(=O)c1c(-c2cccc(C)c2)csc1NC(=O)c1c(-c2ccccc2)noc1C`, for which the Potency result was “inactive”.
Same read-out and setting: as for `COc1ccccc1/C=N\Nc1cc(C)nc(-n2nc(C)cc2C)n1`, the figure is 0.355 µM (active).
The same measure, in the same setting: as for `Cc1cccc(OCCC(=O)Nc2ccccc2C(N)=O)c1`, the entry is “inactive”; as for `O=C(O)c1cccc(NC(=O)c2cc(-c3cccc(Cl)c3)nc3ccccc23)c1`, “inactive”; as for `Cc1cc(C)cc(NS(=O)(=O)Cc2ccccc2)c1`, “inactive”.
